Reference: PubChem BioAssay AID651871 (Sanford-Burnham Center for Chemical Genomics, 2012)
“And” between values parts separate entries of the source, which are not always exact repeats. Identical values can stand only once.

Tested on: H9c2
Assay: protection of cardiomyocytes from stress damage, SAR follow-up, cell-based, panel, H9c2 and HL-1, ATP luminescence, set 2 (AID 651871);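 also: cells exposed to stressor for 2 h before ATP readout; reference of the scale not given here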
Details: H9c2/HL-1 cardiomyocytes, 2-deoxyglucose stress, with 2-deoxyglucose; run 11, at 79 µM (top of the series)

| SMILES | activity (protection/inhibition) |
| --- | --- |
| COc1ccc2c(c1OC)C(=O)N1c3ccccc3C(=O)N(Cc3cccc(Cl)c3Cl)C21 (stereo not drawn) | 89.7% and 82.5% and -2.54% |
| COc1ccc2nc(-c3cc(OC)c(OC)c(OC)c3)cc(C(=O)NCC(=O)Nc3ccc(C(C)=O)cc3)c2c1 | 68.6% |
| CCOC(=O)c1cccc(NC(=O)CNC(=O)c2cc(-c3cc(OC)c(OC)c(OC)c3)nc3ccccc23)c1 | 112% |
